High-throughput results deposited in PubChem BioAssay by National Center for Advancing Translational Sciences (NCATS).
In the library only some 12% were active in any assay of this set; here they are far more common.
Sm TGR inh = inhibitors of Schistosoma mansoni thioredoxin glutathione reductase | actives 3% (n = 360,000) | Potency, µM (highest dose often 114 µM), most hits filed as inhibitors | purified TGR, DTNB reduction, TNB absorbance 405 nm | AID 485364; further: nearly all actives have a fitted effect of over 60% in size
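First, TGR (20 nM dispensed) and NADPH were mixed with compound. Second, a 15 min room-temperature incubation followed. Third, further NADPH and then DTNB were added to start the reaction. Finally, TNB absorbance was monitored kinetically.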
SARS PLpro yeast = SARS-CoV PLP inhibition in yeast; Potency, µM (series often up to 32.9 µM), hits mostly activators; AID 485353; actives 0.19% (n = 330,000); S. cerevisiae expressing SARS-CoV PLpro, growth rescue; calls by dose curve; further: nearly all actives have a fitted effect of over 55% in size
Pf growth 96h = P. falciparum growth inhibition at 96 hour, primary screen for plastid delayed-death inhibitors; Potency, µM (series often up to 28.7 µM), hits mostly inhibitors; AID 504834; P. falciparum luciferase reporter growth, 96 h; actives 6.9% (n = 320,000)
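Two-generation exposure (96 h) targets delayed-death phenotype. Reporter parasites carrying integrated firefly luciferase, in red cells at 2% hematocrit and 0.05% parasitemia final, kept at 37 C, 5% CO2; luminescence loss indicates inhibition.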
Pf growth 48h = P. falciparum growth inhibition at 48 hours (one generation); P. falciparum luciferase growth in erythrocytes, 48 h; Potency, µM (series often up to 28.7 µM), usual class: inhibitors; actives 5.9% (n = 310,000); AID 504832
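Cell-based growth assay: transgenic P. falciparum expressing firefly luciferase, cultured in red cells within RPMI 1640 containing 0.5% w/v Albumax, 24 mM bicarbonate and gentamycin. A drop in luciferase activity indicates inhibition.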
Of the large screens only hits and unclear results are named; the others gave an inactive call. Unless noted, the call rests on the fitted dose curve; in most records, active means well fitted curve in the direction sought with a large enough effect; inconclusive means small, poorly fitted or top-dose-only effect, or another doubt; inactive means no such curve, though single readings can be large; an effect the other way counts as inactive or inconclusive.

CC(C)(C)NC(=O)C(c1cccs1)N(Cc1ccc(F)cc1)C(=O)c1csnn1 (stereo unspecified)	Pf growth 48h 9.3µM
CN1CCN(C(=O)C2CCC(=O)N(CCc3cccc(F)c3)C2)CC1 (stereo unspecified)	SARS PLpro yeast inconclusive, Pf growth 96h 9.3µM, Pf growth 48h inconclusive
COc1ccc(NC(=O)c2cccc(S(=O)(=O)N3CCc4ccccc43)c2)cn1	Pf growth 96h 11.7µM, Pf growth 48h inconclusive
O=C(CSC1CC(=O)N(c2ccc(C(=O)O)cc2)C1=O)Nc1ccc(Cl)cc1 (stereo unspecified)	Pf growth 96h 12µM (no result: Sm TGR inh)
O=C1CCSc2ccc(Cl)cc2N1Cc1ccc(Cl)cc1	Pf growth 96h 15µM, Pf growth 48h inconclusive
Cc1ccc(-c2nc(S(=O)(=O)c3ccc(F)cc3)c(SCC(=O)NCC3CCCO3)o2)cc1 (stereo unspecified)	none
Cc1ccccc1NC(=O)CCS(=O)(=O)c1ccc(Br)s1	none
CC(=O)Nc1ccc(S(=O)(=O)N(C)CC(=O)OCCOc2cccc(C)c2)cc1	none
Cc1ccccc1[C@]1(C)ON(c2ccccc2C(F)(F)F)C1=O	Pf growth 96h 1.31µM, Pf growth 48h 1.85µM
CC(=O)Nc1ccc(C(=O)/C=C/c2ccco2)cc1	Sm TGR inh 8.9µM
CCOCCCNC(=O)C1CCN(c2cc(C)nc3c(-c4ccc(OC)c(OC)c4)c(C)nn23)CC1	Pf growth 48h 4.1µM
COc1ccc(CCNC(=O)c2ccc(CN3CCC(Cc4ccccc4)CC3)cc2)cc1	Pf growth 96h inconclusive, Pf growth 48h inconclusive
COc1ccc(NC(=O)Cn2ncc3c4ccccc4n(Cc4ccccc4)c3c2=O)cc1OC	none (no result: SARS PLpro yeast, Pf growth 96h, Pf growth 48h)
CCOc1ccc(CN2CCNC(=O)C2CC(=O)NCCc2cnccn2)cc1 (stereo unspecified)	Sm TGR inh inconclusive
CC(C)(C)c1ccc(S(=O)(=O)/N=C2\C=C(NS(=O)(=O)c3ccccc3)C(=O)c3ccccc32)cc1	none
CC1CCN(CCCNC(=O)c2cc3c(=O)n(C)c4ccccc4c3n2C)CC1	Pf growth 96h 7.4µM (no result: Pf growth 48h)
O=C(O)c1cccc(N2C(=O)c3ccc(C(=O)c4cccc([N+](=O)[O-])c4)cc3C2=O)c1	Sm TGR inh 50µM
CCOc1ccc(NC(=O)CSc2nc3ccsc3c(=O)n2C(C)CC)cc1 (stereo unspecified)	none (no result: SARS PLpro yeast, Pf growth 96h, Pf growth 48h)
CN1CC(=O)N(C)c2ncn(Cc3ccccc3)c2C1=O	Pf growth 96h 8.28µM
CCCCN(Cc1ccco1)S(=O)(=O)c1csc(C(N)=O)c1	Sm TGR inh inconclusive, Pf growth 96h 9.28µM
O=S(=O)(Nc1ccc(-c2csc(-c3ccccc3)n2)cc1)c1ccccc1	Pf growth 96h 0.66µM
CCC(CO)Oc1cc(NCc2ccccc2C(F)(F)F)c2ncn(C(C)C)c2c1 (stereo unspecified)	none (no result: Sm TGR inh, Pf growth 96h, Pf growth 48h)
COc1ccc(C(=O)O/N=C(\N)Cc2ccc(Cl)c(Cl)c2)cc1OC	Pf growth 48h 4.15µM
CCOC(=O)Cn1c(-c2ccccc2)nc2ccccc2c1=O	Sm TGR inh inconclusive, Pf growth 48h inconclusive
Cc1ccc(-c2nnc(NCc3nc4ccccc4[nH]3)c3ccccc23)cc1S(=O)(=O)N1CCOCC1	Pf growth 96h 2.62µM, Pf growth 48h 11.7µM
C=CCNC(=O)CSc1nnc(-c2ccncc2)n1CCc1ccccc1	Pf growth 96h 12µM
Cc1ccc(C)c(N2CCN(C(=O)C3CCCN(S(=O)(=O)c4c(C)noc4C)C3)CC2)c1 (stereo unspecified)	Pf growth 48h 12µM
COc1cccc(CNS(=O)(=O)c2c(C)nc3sccn3c2=O)c1	Pf growth 96h 0.52µM
COc1ccc(CN2C3CCCC2CC(NC(=O)Nc2ccccc2)C3)cc1 (stereo unspecified)	Pf growth 96h inconclusive, Pf growth 48h 10.4µM
CCCCNC1C(CC)C(CCC)C(C#N)(C#N)C1(C#N)C#N (stereo unspecified)	Pf growth 96h inconclusive, Pf growth 48h 12µM
CCOn1c(=O)c(-c2cccc([N+](=O)[O-])c2)[n+]([O-])c2ccccc21	none
CC1CCN(S(=O)(=O)c2ccc3c(c2)c(=O)c(C(=O)NCc2ccc(Cl)cc2)cn3C)CC1	none (no result: SARS PLpro yeast, Pf growth 96h, Pf growth 48h)
CCOC(=O)c1ccc(NC(=O)CSc2nnc(-c3ccncc3)n2-c2ccccc2)cc1	none (no result: SARS PLpro yeast, Pf growth 96h, Pf growth 48h)
O=C1C(c2ccncc2)=C(O)c2ccccc21	none
O=C1c2cccc3c([N+](=O)[O-])ccc(c23)C(=O)N1c1ccccn1	Sm TGR inh 20µM
COc1ccc(-n2ccnc2SCC(=O)Nc2cccc(OC)c2)cc1	none (no result: SARS PLpro yeast, Pf growth 96h, Pf growth 48h)
COc1ccc(N=C2O/C(=C/c3sc(=S)n(CC4CCCO4)c3O)N=C2C#N)cc1 (stereo unspecified)	Pf growth 96h 15µM, Pf growth 48h inconclusive
CCN1CCN(c2ccc(S(=O)(=O)N3CCCCC3)cc2NC(=O)COc2ccc(Cl)cc2)CC1	Pf growth 96h inconclusive, Pf growth 48h 8.3µM (no result: SARS PLpro yeast)
COc1cc2c(cc1NC(=O)Cc1ccc(C)cc1)oc1ccccc12	none
CC(C)c1ccc(OCC(=O)NC2CC(C)(C)NC(C)(C)C2)c(Br)c1	Pf growth 48h inconclusive
CCc1ccccc1NC(=O)CN(c1ccccc1)S(=O)(=O)c1ccsc1C(=O)OC	none (no result: SARS PLpro yeast, Pf growth 96h, Pf growth 48h)
CCOC(=O)C1CCCN(C(=O)CSCc2ccccc2)C1 (stereo unspecified)	Pf growth 96h inconclusive
COc1ccc(C(=O)CSc2nc3cccnc3n2C)cc1	Pf growth 96h 3.7µM
Cn1c(=S)[nH]c2cccnc21	Pf growth 96h 8.3µM
Cc1c(/C=N/NC(=O)c2cccnc2)c2ccccn2c1C(=O)c1ccc(F)cc1	Pf growth 96h 5.22µM, Pf growth 48h 9.28µM
COCCCNC(=O)C1CC(=O)OC1c1ccc(OC)c(OC)c1 (stereo unspecified)	none (no result: Pf growth 48h)
COc1ccccc1C(CCNCc1ccc(N(C)C)cc1)c1ccc(OC(C)C)cc1 (stereo unspecified)	Pf growth 96h 13µM, Pf growth 48h 8.3µM
C[N+]1(CC2COC(c3ccccc3)(C3CCCCC3)O2)CCCCC1 (stereo unspecified)	Pf growth 96h 5.9µM, Pf growth 48h 1.1µM (no result: Sm TGR inh, SARS PLpro yeast)
CC(CC(=O)NCc1ccco1)S(=O)(=O)c1ccc2c(c1)CCN2C(=O)C1CC1 (stereo unspecified)	Pf growth 96h 8.3µM
O=S(=O)(Nc1ccc2c(c1)OCO2)c1cccc(Br)c1	Pf growth 48h inconclusive
CCC(C)(C)NC(=O)C(c1ccncc1)N(Cc1ccc(C)cc1)C(=O)c1csnn1 (stereo unspecified)	Pf growth 96h 4.7µM
O=C(Cn1cc(S(=O)(=O)c2ccccc2)c(=O)c2cc3c(cc21)OCO3)Nc1ccc(Cl)cc1	none (no result: SARS PLpro yeast, Pf growth 96h, Pf growth 48h)
